# Assay results taken from PubChem BioAssay.
# Activity calls are given as the source filed them. Unless noted, no rule for the calls is given here.
# Legend:
# [1] = system: XIP peptide (Xip251-270) binding; assay: XIP fragment 251-270 binding compounds – biochemical, small-molecule microarray, fluorescence 635/667 nm, 0.1 µg/mL protein, primary screen (AID 1182); settings: fluorescent protein binding, 635 nm, higher = more signal, called active from +8 up or from −8 down
# [2] = system: XIP peptide (Xip251-270); assay: compounds binding XIP fragment 251-270 – biochemical, small-molecule microarray, fluorescence 635/667 nm, 0.5 µg/mL protein, primary screen (AID 1183); settings: fluorescence 635 nm, higher = more signal
# [3] = blood-stage malaria parasite viability loss – strain 3D7, DAPI fluorescence, 100 nL, primary screen (AID 1184);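 also: parasites grown inside human red blood cells in medium with human serum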; settings: P. falciparum 3D7 growth, 3 d, higher = more signal
# [4] = target: Homeobox protein Hox-A13 (Mus musculus) (UniProt Q62424); assay: disruptors of Hoxa13 oligonucleotide interaction – biochemical, fluorescence polarization, labeled oligonucleotide, primary screen (AID 1185); settings: Hoxa13:DNA binding, 15 min, higher = more signal, called active from +8 up or from −8 down
# [5] = blockers of DNA damage checkpoint Chk1 activation – imaging, HeLa, hydroxyurea, phospho-Chk1 antibody, percent positive cells, primary screen (AID 1186); settings: hydroxyurea-induced phospho-Chk1 immunofluorescence imaging, higher = more signal
# [6] = blockers of DNA damage checkpoint Chk1 activation – imaging, HeLa, hydroxyurea, phospho-Chk1 nuclear intensity, primary screen (AID 1187); settings: hydroxyurea-induced phospho-Chk1 immunofluorescence imaging, higher = more signal
# Chain of Homeobox protein Hox-A13 (Mus musculus) (Q62424 whole entry, looked up): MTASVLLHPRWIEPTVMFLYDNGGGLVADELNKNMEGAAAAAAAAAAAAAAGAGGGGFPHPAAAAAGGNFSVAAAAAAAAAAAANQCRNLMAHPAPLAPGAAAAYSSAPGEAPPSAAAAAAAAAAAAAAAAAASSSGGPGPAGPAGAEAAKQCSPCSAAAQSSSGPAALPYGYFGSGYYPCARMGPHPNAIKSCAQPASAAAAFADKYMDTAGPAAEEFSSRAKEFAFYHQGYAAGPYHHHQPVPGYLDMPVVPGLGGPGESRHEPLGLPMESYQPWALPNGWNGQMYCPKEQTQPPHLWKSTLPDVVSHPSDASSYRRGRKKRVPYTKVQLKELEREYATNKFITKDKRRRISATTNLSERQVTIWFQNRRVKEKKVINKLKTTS
SMILES,composite z-score [1],composite z-score [2],z-score [3],z-score [4],z-score [5],z-score [6]
CCCCC(CC)C(O)C1C=CC2C(=O)N(c3ccccc3)C(=O)C2N1Nc1ccccc1 (stereo not given),-0.147 (inactive),0.216,-0.392,-1.89 (inactive),-0.335 (inactive),-0.23 (inactive)
CN(C)C(=O)[C@@]1(CCC(=O)OC(C)(C)C)N=C(c2ccc(OCCCO)cc2)O[C@H]1c1ccccc1,0.373 (inactive),0.909,-1.8,-5.79 (inactive),0.196 (inactive),0.0613 (inactive)
COCCCNC(=O)[C@@]1(CCC(=O)OC(C)(C)C)N=C(c2ccc(OCCCO)cc2)O[C@H]1c1ccccc1CN=[N+]=[N-],0.748 (inactive),0.761,-1.99,-5.33 (inactive),-0.376 (inactive),-0.101 (inactive)
CC(C)C(=C=CC[C@H](O)c1cccc(OCCO)c1)C[C@H](O)COCc1ccccc1,0.31 (inactive),-0.376,-1.49,-3.93 (inactive),-0.648 (inactive),-0.289 (inactive)
CCCN1C(=O)[C@@]2(CCC(=O)OC(C)(C)C)N=C(c3ccc(OCCCO)cc3)O[C@H]2c2ccccc21,0.317 (inactive),0.563,-2.31,-3.53 (inactive),-0.0458 (inactive),0.261 (inactive)
CC(C)C[C@@H]1NC(=O)[C@@H]2C[C@H](C(=O)NCCCCCC[N+](C)(C)C)[C@H](c3ccc(O)cc3)N2C1=O,1.5 (inactive),0.535,0.727,-2.3 (inactive),-0.525 (inactive),-0.124 (inactive)
COC(=O)C1=CC(CCCO)=CC(C2CC2)N(Cc2sc3ccccc3c2Cl)C=C1C(=O)OC (stereo not given),0.827 (inactive),0.793,-2.02,-5.27 (inactive),0.0745 (inactive),0.263 (inactive)
COCCOC(=O)N1C(=O)[C@@]2(c3cc(C#CC4=CCCCC4)ccc31)[C@H](C(=O)N1CCc3cc(OC)c(OC)cc3C1)[C@H]1C(=O)O[C@H](c3ccccc3)[C@H](c3ccccc3)N1[C@@H]2c1ccccc1OCCO,0.0851 (inactive),0.544,-2.23,2.24 (inactive),-0.0513 (inactive),0.226 (inactive)
CN1C(=O)C2C(C1=O)C1C=C(CCCO)C2C(c2cccs2)N1C (stereo not given),-0.119 (inactive),-0.0427,0.404,-9.72 (active),0.207 (inactive),-0.0851 (inactive)
CC(c1ccccc1)C(O)C1C=CC2C(=O)NC(=O)C2N1Nc1ccccn1 (stereo not given),0.197 (inactive),0.676,0.196,-1.82 (inactive),0.651 (inactive),0.136 (inactive)
CCOC(=O)C[C@H]1[C@H](OC(=O)c2ccc(-c3ccccc3)cc2)[C@@H](NC(=O)Cc2ccc(OC)cc2)c2cc(OCCCO)ccc2N1C(=O)c1ccc2ccccc2n1,-0.0562 (inactive),0.111,0.351,-2.51 (inactive),-0.42 (inactive),-0.0198 (inactive)
COC(=O)[C@@]1(Cc2ccc(F)cc2)[C@H]2c3cc(C(=O)N4CCCC4)n(Cc4cccc5ccccc45)c3C[C@H]2CN1C(=O)c1ccccc1,0.702 (inactive),0.0322,-1.74,-4.87 (inactive),-0.704 (inactive),-0.576 (inactive)
O=C(CS)NCCCCCCNC(=O)[C@H]1C[C@H]2C(=O)NCC(=O)N2[C@H]1c1ccc(O)cc1,0.545 (inactive),0.832,0.509,-2.43 (inactive),0.419 (inactive),0.37 (inactive)
CC(C)N1C(=O)[C@@]2(c3ccc([N+](=O)[O-])cc3)CC(=O)N(CC34CC5CC(CC(C5)C3)C4)[C@@H]2c2ccc(CO)cc21,-0.43 (inactive),0.52,0.115,-0.734 (inactive),0.18 (inactive),-0.0138 (inactive)
O=C(CS)NCCCCCCNC(=O)[C@H]1C[C@H]2C(=O)N3CCC[C@H]3C(=O)N2[C@H]1c1cccc(OCCO)c1,0.517 (inactive),0.773,-0.0979,-3.15 (inactive),-0.188 (inactive),-0.318 (inactive)
CCOC(=O)C1=CCC(c2ccc(C#N)cc2)N(S(=O)(=O)c2ccc(C)cc2)C1 (stereo not given),1.79 (inactive),0.766,-1.33,-3.74 (inactive),-0.308 (inactive),-1.22 (inactive)
CCCCCN1CC=CC23O[C@@H]4/C=C\CCC(C)OC(=O)C4[C@H]2C(=O)N(CCCCCO)[C@@H]3C1=O (stereo not given in full),-0.263 (inactive),0.0185,-1.24,-4.05 (inactive),-0.464 (inactive),0.131 (inactive)
O=C1O[C@H](c2ccccc2)[C@H](c2ccccc2)N2[C@H]1[C@@H](C(=O)NC[C@H](O)c1ccccc1)[C@]1(C(=O)Nc3ccc(C#CCCO)cc31)[C@H]2c1ccc(O)cc1,-0.105 (inactive),0.278,-1.23,-0.545 (inactive),0.289 (inactive),0.0974 (inactive)

SMILES,composite z-score [1],composite z-score [2],z-score [3],z-score [4],z-score [5],z-score [6]
Cc1cc(C)c(C(O)C2C=CC3C(=O)N(c4ccccc4)C(=O)C3N2Nc2ccc(C#N)cc2)c(C)c1 (stereo not given),1.69 (inactive),0.432,-0.558,0.783 (inactive),0.0661 (inactive),0.0947 (inactive)
COCCOC(=O)N1C(=O)[C@@]2(c3cc(C#CC4=CCCCC4)ccc31)[C@H](C(=O)NC[C@H](O)c1ccccc1)[C@H]1C(=O)O[C@H](c3ccccc3)[C@H](c3ccccc3)N1[C@@H]2c1ccc(O)cc1,0.304 (inactive),0.744,-1.39,-0.485 (inactive),0.279 (inactive),0.475 (inactive)
O=C/C=C/c1ccc(Cl)cc1,-1.5 (inactive),-0.314,0.364,0.168 (inactive),-0.0674 (inactive),-0.659 (inactive)
O=C1OCC=C[C@H]2OC34C=CCN(c5ccc(Cl)cc5)C(=O)[C@H]3N(CCCCCCO)C(=O)[C@@H]4[C@@H]12 (stereo not given in full),-0.513 (inactive),-1.03,-0.358,-4.21 (inactive),-0.181 (inactive),-0.0007 (inactive)
CCCCCCCCCCC(O)C1C=CC2C(=O)N(Cc3ccccc3)C(=O)C2N1n1cnnc1 (stereo not given),0.109 (inactive),0.609,-1.08,-2.2 (inactive),0.577 (inactive),-0.034 (inactive)
COC(=O)C[C@@H]1C[C@H](C)[C@]2(O1)C(=O)N(Cc1ccccc1)c1ccc(NC(C)=O)cc12,-0.16 (inactive),0.295,-1.78,-3.77 (inactive),-0.139 (inactive),-0.194 (inactive)
COc1ccccc1CN1C(=O)c2ccccc2[C@@H](C(=O)NCCN2CCOCC2)[C@@H]1c1ccc(CO)cc1,-0.0758 (inactive),0.853,-1.86,-4.64 (inactive),0.193 (inactive),0.531 (inactive)
CO[C@H]1O[C@H](CO)[C@@H](OC(=O)Nc2ccc3c(c2)OCO3)[C@H](OC(=O)Nc2ccccc2)[C@H]1OC(=O)Nc1ccccc1,0.981 (inactive),0.831,-2.49,-4.76 (inactive),-0.328 (inactive),-0.439 (inactive)
C=CCN1C(=O)[C@]2(O[C@H](CCO)[C@@H]([Si](C)(C)c3ccc(OC)cc3)[C@@H]2C)c2cc(NC(=O)[C@H](C)O)ccc21,1.46 (inactive),0.822,-2.74,-5.5 (inactive),1.42 (inactive),0.436 (inactive)
COC(=O)[C@@]1(Cc2ccc(F)cc2)[C@H]2c3cc(C(=O)N(C)C)n(CCc4ccccn4)c3C[C@H]2CN1C(=O)c1ccccc1,0.258 (inactive),0.234,-1.21,-2.89 (inactive),-0.0308 (inactive),0.288 (inactive)
O=C1OCCC=C[C@H]2OC34C=CCN(Cc5ccccc5)C(=O)[C@H]3N(CCCO)C(=O)[C@@H]4C12 (stereo not given in full),0.17 (inactive),-0.461,-2.21,-4.21 (inactive),-0.16 (inactive),-0.035 (inactive)
CCOc1cc(C(O)C2C=CC3C(=O)N(c4ccccc4)C(=O)C3N2Nc2ccc([N+](=O)[O-])cc2)ccc1O (stereo not given),-0.394 (inactive),0.546,-1.76,-5.51 (inactive),0.555 (inactive),-0.452 (inactive)
CC(C)(C)N1CC=CC23O[C@@H]4/C=C\CCCOC(=O)C4[C@H]2C(=O)N(CCO)[C@@H]3C1=O (stereo not given in full),-0.0146 (inactive),0.368,-1.38,-4.95 (inactive),0.205 (inactive),0.299 (inactive)
COC(=O)c1c(CC[C@@H](CO)NC(=O)N[C@@H](Cc2ccccc2)Cn2cc(C3(O)CCCCC3)nn2)oc(C(C)=O)c1C(=O)OC,0.295 (inactive),0.536,-2.48,-5.32 (inactive),-0.0682 (inactive),-0.145 (inactive)
CC(C)C[C@@H]1NC(=O)[C@H]2C[C@@H](C(=O)NCCCCCCNC(=O)CS)[C@@H](c3cccc(OCCO)c3)N2C1=O,0.821 (inactive),0.792,-0.0202,-2.77 (inactive),0.0162 (inactive),0.12 (inactive)
O=C(O)[C@H]1C[C@H]2C(=O)NCC(=O)N2[C@H]1c1ccc(O)cc1,0.267 (inactive),-0.212,0.137,-0.43 (inactive),0.0056 (inactive),0.0301 (inactive)
O=C1C=CC(=O)[C@@H]2CC(COc3ccccc3)=C3[C@@H](CCc4ccccc4)OB(O)C[C@@H]3[C@H]12,-0.193 (inactive),0.433,-1.73,-5.92 (inactive),-0.042 (inactive),0.528 (inactive)
